# Measured values published in PubChem BioAssay AID1508601 (ICCB-Longwood Screening Facility, Harvard Medical School, 2020).
# Screen size: about 5,700 compounds; about 85 (1%) were called active. Cut-off read from the data, not from the text of the source: active = p53-positive nuclei above about 36% (passing the limit was not always enough); inactive = the rest. The sample as a whole holds a higher share of actives than the screen did.
# Legend:
# [1] = nuclear p53 accumulation, HPV+ cells – imaging, p53-positive nuclei imaging, 24 h, 48 h (AID 1508601); conditions: 24/48 h
# [2] = target: Cellular tumor antigen p53 (Homo sapiens) (UniProt P04637); assay: as above; conditions: 24/48 h, stronger effect = higher value
# Sequence of Cellular tumor antigen p53 (Homo sapiens) (P04637 whole entry, looked up): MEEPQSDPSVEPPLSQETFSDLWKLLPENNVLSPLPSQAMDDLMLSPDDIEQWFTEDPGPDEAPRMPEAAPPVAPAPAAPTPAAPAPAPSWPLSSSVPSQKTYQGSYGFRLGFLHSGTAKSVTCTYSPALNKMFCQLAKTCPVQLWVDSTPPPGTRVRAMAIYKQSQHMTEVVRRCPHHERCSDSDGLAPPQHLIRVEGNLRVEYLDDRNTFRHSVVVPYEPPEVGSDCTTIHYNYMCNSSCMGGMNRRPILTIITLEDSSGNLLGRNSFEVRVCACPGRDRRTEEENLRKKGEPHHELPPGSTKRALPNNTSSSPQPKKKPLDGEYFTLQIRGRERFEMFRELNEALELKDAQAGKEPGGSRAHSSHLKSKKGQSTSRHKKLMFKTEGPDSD
# [3] = measured here: cell number at 24 h, concentration not given here
# [4] = measured here: cell number at 48 h, concentration not given here
# [5] = measured here: p53 positive nuclei at 24 h, concentration not given here
smiles,measurement,setting,value
CCCCC[C@H](O)/C=C/[C@H]1[C@H](O)CC(=O)[C@@H]1C/C=C\CCCC(=O)Oc1ccc(NC(C)=O)cc1,"nuclei count, normalised",[1]; [3],106%
same,"nuclei count, normalised",[1]; [4],115%
same,"p53-positive nuclei, normalised",[2]; concentration not given here,-0.0787% (inactive)
same,"p53-positive nuclei, normalised",[2]; [5],-0.118%
CCCCCCCCCC(=O)CC(=O)N[C@H]1CCOC1=O,"nuclei count, normalised",[1]; [3],107%
same,"nuclei count, normalised",[1]; [4],108%
same,"p53-positive nuclei, normalised",[2]; concentration not given here,0.0451% (inactive)
same,"p53-positive nuclei, normalised",[2]; [5],-0.0502%
CC1CCNC(=O)c2cc3ccc(C(=O)Nc4nc5ccccc5n4CCCN(C)C)cc3n21 (stereo not drawn),"nuclei count, normalised","[1]; measured here: cell number at 24 h, Library stock concentration: 80 uM",112%
same,"nuclei count, normalised","[1]; measured here: cell number at 24 h, Library stock concentration: 400 uM",107%
same,"nuclei count, normalised","[1]; measured here: cell number at 24 h, Library stock concentration: 2 mM",107%
same,"nuclei count, normalised","[1]; measured here: cell number at 24 h, Library stock concentration: 10 mM",106%
same,"nuclei count, normalised","[1]; measured here: cell number at 48 h, Library stock concentration: 80 uM",115%
same,"nuclei count, normalised","[1]; measured here: cell number at 48 h, Library stock concentration: 400 uM",113%
same,"nuclei count, normalised","[1]; measured here: cell number at 48 h, Library stock concentration: 2 mM",111%
same,"nuclei count, normalised","[1]; measured here: cell number at 48 h, Library stock concentration: 10 mM",119%
same,"p53-positive nuclei, normalised",[2]; Library stock concentration: 80 uM,-0.131% (inactive)
same,"p53-positive nuclei, normalised",[2]; Library stock concentration: 400 uM,-0.0944% (inactive)
same,"p53-positive nuclei, normalised",[2]; Library stock concentration: 2 mM,0.0714% (inactive)
same,"p53-positive nuclei, normalised",[2]; Library stock concentration: 10 mM,-0.134% (inactive)
same,"p53-positive nuclei, normalised","[2]; measured here: p53 positive nuclei at 24 h, Library stock concentration: 80 uM",-0.0686%
same,"p53-positive nuclei, normalised","[2]; measured here: p53 positive nuclei at 24 h, Library stock concentration: 400 uM",0.0741%
same,"p53-positive nuclei, normalised","[2]; measured here: p53 positive nuclei at 24 h, Library stock concentration: 2 mM",-0.156%
same,"p53-positive nuclei, normalised","[2]; measured here: p53 positive nuclei at 24 h, Library stock concentration: 10 mM",-0.111%
Cn1ncc(NC(=O)CCc2cn3ccccc3n2)n1,"nuclei count, normalised",[1]; [3],84.4%
same,"nuclei count, normalised",[1]; [4],90.1%
same,"p53-positive nuclei, normalised",[2]; concentration not given here,-0.189% (inactive)
same,"p53-positive nuclei, normalised",[2]; [5],-0.142%
